Test [1] in a line: antimalarial activity against Dd2 strain (AID 2302;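 active = growth inhibition above 50% at the single 2 µM test dose, taken to imply half-maximal potency below 2 µM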;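 also: 0% = DMSO untreated growth and 100% = chloroquine plus artemisinin killed control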). Particulars: P. falciparum Dd2 in RBCs, LDH growth readout, 72 h; at 2 µM; hits give high values.
Test [2] can be described thus: HepG2 cytotoxicity, primary screen, cytotoxicity control for P. falciparum antimalarial project, cell-based, ATP luminescence (AID 2303;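 active = inhibition above 50%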;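 also: 0% = DMSO wells and 100% = digitonin-killed cells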). Particulars: HepG2 viability, 24-48 h, at 10 µM, hits give high values.
In test [3] the target is L-lactate dehydrogenase (Plasmodium falciparum (isolate CDC / Honduras)) (UniProt Q27743). Nature of the test: PfLDH activity inhibition – cell lysate, 3D7 strain, counter-screen for P. falciparum growth inhibition project (AID 2304).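 Also: 0% = vehicle and 100% = reference inhibitor.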 Particulars: P. falciparum 3D7 crude extract, LDH APAD/NBT absorbance; at 2 µM; hits give high values.
Chain of L-lactate dehydrogenase (Plasmodium falciparum (isolate CDC / Honduras)) (Q27743 whole entry, looked up): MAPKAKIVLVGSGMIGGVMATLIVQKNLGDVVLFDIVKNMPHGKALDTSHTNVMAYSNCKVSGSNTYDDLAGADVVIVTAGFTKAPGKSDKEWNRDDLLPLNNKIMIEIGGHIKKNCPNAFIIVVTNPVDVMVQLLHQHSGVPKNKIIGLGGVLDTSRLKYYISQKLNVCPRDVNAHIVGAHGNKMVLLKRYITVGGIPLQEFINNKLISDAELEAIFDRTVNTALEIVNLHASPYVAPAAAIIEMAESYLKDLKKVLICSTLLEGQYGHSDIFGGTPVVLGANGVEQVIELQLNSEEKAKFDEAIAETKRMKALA
The nature of test [4]: inhibition of 3D7 malaria parasite growth – strain 3D7 (AID 2306).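 Also: 0% = DMSO wells and 100% = chloroquine plus artemisinin control wells.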 Particulars: P. falciparum 3D7 erythrocytic growth, LDH absorbance, 72 h; at 2 µM; hits give high values.
The target in test [5] is Calcium-dependent protein kinase 1 (Plasmodium falciparum (isolate 3D7)) (UniProt P62344). Nature of the test: PfCDPK1 kinase inhibitors, biochemical, TCAMS library (AID 1159585; cut-off not given, nearly all actives have IC50 up to about 0.98 µM;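 also: inhibitors leave more ATP so luminescence rises with inhibition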). The settings on record: recombinant PfCDPK1, Kinase-Glo ATP depletion luminescence.
Chain of Calcium-dependent protein kinase 1 (Plasmodium falciparum (isolate 3D7)) (P62344 whole entry, looked up): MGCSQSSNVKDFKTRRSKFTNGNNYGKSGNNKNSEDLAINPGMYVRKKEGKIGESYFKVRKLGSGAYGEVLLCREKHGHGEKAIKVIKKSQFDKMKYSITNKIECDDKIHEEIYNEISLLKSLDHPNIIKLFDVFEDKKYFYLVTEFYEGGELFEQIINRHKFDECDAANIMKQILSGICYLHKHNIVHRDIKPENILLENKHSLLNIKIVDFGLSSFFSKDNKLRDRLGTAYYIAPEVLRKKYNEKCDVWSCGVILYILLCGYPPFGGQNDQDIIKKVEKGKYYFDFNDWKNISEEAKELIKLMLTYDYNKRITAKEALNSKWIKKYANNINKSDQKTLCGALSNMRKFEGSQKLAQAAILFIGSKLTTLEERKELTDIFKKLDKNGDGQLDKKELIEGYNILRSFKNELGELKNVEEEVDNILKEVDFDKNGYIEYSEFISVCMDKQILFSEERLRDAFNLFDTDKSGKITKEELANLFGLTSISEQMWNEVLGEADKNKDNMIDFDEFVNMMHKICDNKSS
For test [6], the target named is Plasmodium falciparum protein kinase 6 (PK6, PF3D7_1337100) (UniProt Q8IDW1). Briefly: PfPK6 kinase inhibitors, biochemical, TCAMS library (AID 1159586). Particulars: recombinant PfPK6, Kinase-Glo ATP depletion luminescence.
Chain of Plasmodium falciparum protein kinase 6 (PK6, PF3D7_1337100) (Q8IDW1 1-305): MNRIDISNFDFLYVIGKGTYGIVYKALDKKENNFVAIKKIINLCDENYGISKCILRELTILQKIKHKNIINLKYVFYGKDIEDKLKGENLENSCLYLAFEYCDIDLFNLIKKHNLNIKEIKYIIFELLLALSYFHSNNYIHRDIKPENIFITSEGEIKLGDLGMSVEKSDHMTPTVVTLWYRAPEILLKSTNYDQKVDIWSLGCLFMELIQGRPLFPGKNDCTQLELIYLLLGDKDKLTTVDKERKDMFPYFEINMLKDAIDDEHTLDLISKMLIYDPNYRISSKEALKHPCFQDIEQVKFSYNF
In test [7] the target is Protein kinase 7 (PK7), Plasmodium falciparum 3D7 (PF3D7_0213400) (UniProt Q7YTF7). Nature of the test: inhibition of Plasmodium PK7 catalytic activity – biochemical, TCAMS antimalarial set, Kinase-Glo luminescence (AID 1159587). The settings on record: recombinant PfPK7, Kinase-Glo ATP depletion luminescence.
Chain of Protein kinase 7 (PK7), Plasmodium falciparum 3D7 (PF3D7_0213400) (Q7YTF7 1-343): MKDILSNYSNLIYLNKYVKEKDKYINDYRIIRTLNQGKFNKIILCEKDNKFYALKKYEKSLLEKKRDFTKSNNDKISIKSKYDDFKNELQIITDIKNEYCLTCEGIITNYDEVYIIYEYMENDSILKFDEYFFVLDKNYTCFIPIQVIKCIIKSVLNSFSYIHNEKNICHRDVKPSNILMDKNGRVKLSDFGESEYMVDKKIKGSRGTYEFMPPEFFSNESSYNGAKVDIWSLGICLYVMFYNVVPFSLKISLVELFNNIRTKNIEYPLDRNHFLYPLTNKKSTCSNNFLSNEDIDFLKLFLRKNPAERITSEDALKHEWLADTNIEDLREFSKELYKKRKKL
The target of test [8] is Calcium-dependent protein kinase 4 (Plasmodium falciparum (isolate 3D7)) (UniProt Q8IBS5). Nature of the test: PfCDPK4 kinase inhibitors, biochemical, TCAMS library (AID 1159588; cut-off not given, nearly all actives have IC50 up to about 0.91 µM). The settings on record: recombinant PfCDPK4, Kinase-Glo ATP depletion luminescence.
Chain of Calcium-dependent protein kinase 4 (Plasmodium falciparum (isolate 3D7)) (Q8IBS5 whole entry, looked up): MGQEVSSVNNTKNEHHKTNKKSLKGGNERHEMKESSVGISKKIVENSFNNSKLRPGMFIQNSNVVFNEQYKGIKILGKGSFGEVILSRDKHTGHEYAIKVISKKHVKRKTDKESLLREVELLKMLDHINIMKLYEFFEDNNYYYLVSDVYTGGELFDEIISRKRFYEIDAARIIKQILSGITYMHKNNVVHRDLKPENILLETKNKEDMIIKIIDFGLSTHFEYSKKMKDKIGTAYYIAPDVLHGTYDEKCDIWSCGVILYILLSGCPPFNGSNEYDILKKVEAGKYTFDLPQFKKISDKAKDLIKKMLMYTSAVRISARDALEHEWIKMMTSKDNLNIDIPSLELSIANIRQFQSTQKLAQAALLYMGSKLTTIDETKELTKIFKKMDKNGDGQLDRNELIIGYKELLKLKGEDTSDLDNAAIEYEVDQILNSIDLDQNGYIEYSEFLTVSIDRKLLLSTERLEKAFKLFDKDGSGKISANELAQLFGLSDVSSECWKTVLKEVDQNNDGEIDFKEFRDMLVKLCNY

A number with no mark means an inactive call. For some of these results: Entries with a potency or affinity are not part of this list. The source made the active and inactive calls. Unless noted, no rule for the calls is given here.

In the case of `CCOC(=O)c1ccc(N2CCN(c3cc(Cl)ccc3C)CC2)c(NC(=O)Nc2ccc(Cl)c(Cl)c2)c1`, the growth inhibition in test [1] and in test [4] was 99% (active) throughout. The inhibition in test [2] was 10%; in test [3], -5%. For the same compound, the outcome in test [5], in test [6], in test [7] and in test [8] was inactive.
As for `CCCN(Cc1ccc(C)cc1)Cc1cc(=O)c2cc(Cl)ccc2[nH]1`, the growth inhibition in test [1] is 91% (active); in test [4], 86% (active). In addition, the inhibition in test [2] is 51% (active); in test [3], 4%. The result in test [5], in test [6], in test [7] and in test [8] was inactive.
Consider `Cc1ccccc1OCC(O)CNC1CCC(NCC(O)COc2ccccc2C)CC1` (stereo not given), for which the growth inhibition is 24% in test [1] and 98% (active) in test [4]. Besides, the inhibition in test [2] is 96% (active); in test [3], 0%. The result in test [5], in test [6], in test [7] and in test [8] was inactive.
Consider `NC(N)=Nc1nc(-c2cccc(NC(=O)NCC(c3ccccc3)c3ccccc3)c2)cs1`, for which the growth inhibition in test [1] was 87% (active); in test [4] it was 100% (active). Also, the inhibition is -3% in test [2] and 1% in test [3]. Moreover, the result in test [5], in test [6], in test [7] and in test [8] was inactive.
Consider `O=C(/C=C/c1ccc(Cl)c(Cl)c1)NCCCCCN1CCC(NC(=S)Nc2ccc(Cl)c(Cl)c2)CC1`, for which the growth inhibition was 65% (active) in test [1] and 99% (active) in test [4]. The inhibition in test [2] was 29%; in test [3], 2%. For the same compound, the outcome in test [5], in test [6], in test [7] and in test [8] was inactive.
As to `COCCOc1cc(C)c(C2CCN(CCCCNC(=O)c3ccc(NC(=O)c4ccc(Cl)cc4)cc3)CC2)cc1C`, the growth inhibition in test [1] is 30%; in test [4], 88% (active). The inhibition is 15% in test [2] and -2% in test [3]. Also, the result in test [5], in test [6], in test [7] and in test [8] was inactive.
Regarding `COc1c(C2CCN(CCCCNC(=O)c3ccc(-c4ccc(C(=O)C(F)(F)F)cc4)cc3)CC2)ccc2c1CCCC2`, the values for the growth inhibition in test [1] and in test [4] were 33% and 81% (active), respectively. Moreover, the values for the inhibition in test [2] and in test [3] were 99% (active) and -4%, respectively. The outcome in test [5], in test [6], in test [7] and in test [8] was inactive.
In the case of `COc1ccc2nccc(NN=Cc3ccccc3F)c2c1`, the growth inhibition is 98% (active) in test [1] and 103% (active) in test [4]. Besides, the inhibition in test [2] is 23%; in test [3], -2%. In addition, the outcome in test [5], in test [6], in test [7] and in test [8] was inactive.
`Cc1ccc(C)c(Cn2ccc3nc(N)nc(N)c32)c1`: the growth inhibition was 3% in test [1] and 97% (active) in test [4]. Also, the values for the inhibition in test [2] and in test [3] were 65% (active) and -1%, respectively. The result in test [5], in test [6], in test [7] and in test [8] was inactive.
Turning to `COc1ccccc1N1CCN(Cc2c(O)ccc3cc(Br)ccc23)CC1`, the growth inhibition in test [1] was 75% (active); in test [4], 89% (active). In addition, the inhibition was 8% in test [2] and 2% in test [3]. Further, the outcome in test [5], in test [6], in test [7] and in test [8] was inactive.
On to `CCNc1cc(C)nc(Nc2ccc(NC(=O)c3ccco3)cc2)n1`, for which the growth inhibition was 32% in test [1] and 95% (active) in test [4]. The figures for the inhibition in test [2] and in test [3] were 24% and -2%, respectively. The result in test [5], in test [6], in test [7] and in test [8] was inactive.
For the compound `O=[N+]([O-])c1ccc2c(-c3ccccc3)c(-c3ccccc3)n(O)c2c1`, the growth inhibition in test [1] was 11%; in test [4], 97% (active). The figures for the inhibition in test [2] and in test [3] were 8% and -3%, respectively. Besides, the outcome in test [5], in test [6], in test [7] and in test [8] was inactive.
For `CSc1sc(NC(=O)Nc2cccc(C(F)(F)F)c2)cc1C#N`, the results for the growth inhibition in test [1] and in test [4] were 46% and 99% (active), respectively. Besides, the inhibition is 27% in test [2] and -1% in test [3]. Moreover, the outcome in test [5], in test [6], in test [7] and in test [8] was inactive.
For the compound `O=C(Nc1cccc(-c2cccc(-c3nc4ccccc4[nH]3)c2)c1)Nc1ccc2c(c1)OCO2`, the growth inhibition in test [1] was 57% (active); in test [4], 101% (active). Also, the inhibition was 25% in test [2] and -4% in test [3]. Besides, the outcome in test [5], in test [6], in test [7] and in test [8] was inactive.
On to `CC1CN(Cc2ccc(-c3ccc(-c4nc5ccc(F)cc5[nH]4)s3)cc2)CC(C)O1` (stereo not given), for which the growth inhibition was 89% (active) in test [1] and 88% (active) in test [4]. Also, the inhibition was 35% in test [2] and -10% in test [3]. The result in test [5], in test [6], in test [7] and in test [8] was inactive.
`CC(=O)Nc1nc(C(=O)Nc2cccc(-c3cccc(-c4nc5ccc(F)cc5[nH]4)c3)c2)cs1`: the growth inhibition was 100% (active) in test [1] and 101% (active) in test [4]. Also, the results for the inhibition in test [2] and in test [3] were 39% and -2%, respectively. Moreover, the result in test [5], in test [6], in test [7] and in test [8] was inactive.
In the case of `CCC(C)NS(=O)(=O)c1ccc2nc(Nc3ccc(C)c(Cl)c3)n(C3CCCCC3)c2c1` (stereo not given), the growth inhibition in test [1] was 98% (active); in test [4], 99% (active). Moreover, the inhibition in test [2] was -8%; in test [3], 5%. Further, the outcome in test [5], in test [6], in test [7] and in test [8] was inactive.
Take `COc1ccc2nccc([C@@H](O)CN3CCC(NCCNc4cccc(F)c4)CC3)c2c1`: the growth inhibition in test [1] was 73% (active); in test [4] it was 98% (active). Also, the inhibition in test [2] was 11%; in test [3], 0%. The result in test [5], in test [6], in test [7] and in test [8] was inactive.
Consider `Cc1ccc(-c2nnc(Nc3ccc(C(=O)N4CCCCC4)cc3)c3ccccc23)cc1S(=O)(=O)NCC1CCCO1` (stereo not given), for which the growth inhibition in test [1] and in test [4] was 99% (active) throughout. Also, the inhibition in test [2] is -5%; in test [3], -4%. The result in test [5], in test [6], in test [7] and in test [8] was inactive.
Take `COc1cc(NC(=O)N2CCc3ccc(OCCC4CCCN4C)cc32)cc(C(F)(F)F)c1` (stereo not given): the growth inhibition was 42% in test [1] and 101% (active) in test [4]. Moreover, the inhibition in test [2] is 5%; in test [3], 3%. Also, the result in test [5], in test [6], in test [7] and in test [8] was inactive.

The values above are taken from PubChem BioAssay.
